Measured values taken from the supplement of paper PMC11732987, “Enantioselective OTUD7B fragment discovery through chemoproteomics screening and high-throughput optimisation” (Communications Chemistry, 2025).

Columns and labels:
Assay in all cases: log2 ratio of Biotin-Ahx-Ub-VS probe labelling (fragment/DMSO); higher = less target engagement (more negative = stronger competition), active = hit call of the paper (q ≤ 0.05, log2 ratio ≤ -1)
Settings in all cases: compound concentration: 200 uM; treatment time: 3 h
[1] = molecular target: T1, USP42 (UniProt Q9H9J4)
T1 sequence (whole entry): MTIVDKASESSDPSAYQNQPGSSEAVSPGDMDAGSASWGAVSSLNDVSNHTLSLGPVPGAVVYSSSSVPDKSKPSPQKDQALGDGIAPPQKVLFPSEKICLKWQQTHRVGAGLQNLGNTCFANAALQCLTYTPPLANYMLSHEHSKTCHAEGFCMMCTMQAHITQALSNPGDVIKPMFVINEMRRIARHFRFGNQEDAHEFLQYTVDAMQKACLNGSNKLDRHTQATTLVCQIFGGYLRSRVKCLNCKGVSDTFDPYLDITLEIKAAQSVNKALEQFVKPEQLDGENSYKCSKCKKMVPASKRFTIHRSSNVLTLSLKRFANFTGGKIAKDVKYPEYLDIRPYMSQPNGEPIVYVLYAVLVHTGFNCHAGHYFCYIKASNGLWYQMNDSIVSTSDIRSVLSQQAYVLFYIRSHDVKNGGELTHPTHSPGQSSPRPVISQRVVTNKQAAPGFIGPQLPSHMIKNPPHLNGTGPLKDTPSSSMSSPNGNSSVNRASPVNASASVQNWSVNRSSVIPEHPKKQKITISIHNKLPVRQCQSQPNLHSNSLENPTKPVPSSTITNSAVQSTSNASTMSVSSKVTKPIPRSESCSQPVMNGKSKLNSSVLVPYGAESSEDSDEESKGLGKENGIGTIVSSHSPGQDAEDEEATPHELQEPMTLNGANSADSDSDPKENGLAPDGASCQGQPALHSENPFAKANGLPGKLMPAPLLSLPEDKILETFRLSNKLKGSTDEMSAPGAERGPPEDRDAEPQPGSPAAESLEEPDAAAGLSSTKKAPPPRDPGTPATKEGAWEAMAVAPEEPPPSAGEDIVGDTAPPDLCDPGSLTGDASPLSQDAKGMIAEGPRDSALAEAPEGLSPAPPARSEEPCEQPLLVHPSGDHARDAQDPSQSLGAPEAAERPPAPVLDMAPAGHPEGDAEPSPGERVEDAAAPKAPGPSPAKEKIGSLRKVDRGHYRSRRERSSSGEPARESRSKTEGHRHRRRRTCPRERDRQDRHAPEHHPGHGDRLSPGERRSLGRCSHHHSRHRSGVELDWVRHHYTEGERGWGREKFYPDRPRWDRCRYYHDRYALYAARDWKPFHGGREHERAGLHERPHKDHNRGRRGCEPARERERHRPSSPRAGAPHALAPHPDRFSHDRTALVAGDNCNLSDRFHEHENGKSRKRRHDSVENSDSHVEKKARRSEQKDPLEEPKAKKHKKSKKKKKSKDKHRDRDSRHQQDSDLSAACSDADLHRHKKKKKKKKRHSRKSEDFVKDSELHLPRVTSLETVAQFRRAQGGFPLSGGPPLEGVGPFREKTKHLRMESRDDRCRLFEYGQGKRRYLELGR
How it was run: (§1)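 HEK293T lysate (495 µg per sample, in Tris/CHAPS/IGEPAL buffer with protease inhibitors) was exposed in triplicate for 3 h to fragment at 200 µM or to vehicle, then to Biotin-Ahx-Ub-VS at 0.5 µM final for 1 h. Labelled DUBs were enriched on NeutrAvidin, digested with LysC and trypsin, and analysed by diaPASEF LC-MS/MS. Spectronaut label-free quantities were normalised to the global median, and values are average log2 ratios of fragment over vehicle from an unpaired t-test. Only proteins with ≥2 unique peptides were used.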

[2] = molecular target: USP46 (UniProt P62068)
How it was run: as §1

[3] = molecular target: T2, USP47 (UniProt Q96K76)
T2 sequence (whole entry): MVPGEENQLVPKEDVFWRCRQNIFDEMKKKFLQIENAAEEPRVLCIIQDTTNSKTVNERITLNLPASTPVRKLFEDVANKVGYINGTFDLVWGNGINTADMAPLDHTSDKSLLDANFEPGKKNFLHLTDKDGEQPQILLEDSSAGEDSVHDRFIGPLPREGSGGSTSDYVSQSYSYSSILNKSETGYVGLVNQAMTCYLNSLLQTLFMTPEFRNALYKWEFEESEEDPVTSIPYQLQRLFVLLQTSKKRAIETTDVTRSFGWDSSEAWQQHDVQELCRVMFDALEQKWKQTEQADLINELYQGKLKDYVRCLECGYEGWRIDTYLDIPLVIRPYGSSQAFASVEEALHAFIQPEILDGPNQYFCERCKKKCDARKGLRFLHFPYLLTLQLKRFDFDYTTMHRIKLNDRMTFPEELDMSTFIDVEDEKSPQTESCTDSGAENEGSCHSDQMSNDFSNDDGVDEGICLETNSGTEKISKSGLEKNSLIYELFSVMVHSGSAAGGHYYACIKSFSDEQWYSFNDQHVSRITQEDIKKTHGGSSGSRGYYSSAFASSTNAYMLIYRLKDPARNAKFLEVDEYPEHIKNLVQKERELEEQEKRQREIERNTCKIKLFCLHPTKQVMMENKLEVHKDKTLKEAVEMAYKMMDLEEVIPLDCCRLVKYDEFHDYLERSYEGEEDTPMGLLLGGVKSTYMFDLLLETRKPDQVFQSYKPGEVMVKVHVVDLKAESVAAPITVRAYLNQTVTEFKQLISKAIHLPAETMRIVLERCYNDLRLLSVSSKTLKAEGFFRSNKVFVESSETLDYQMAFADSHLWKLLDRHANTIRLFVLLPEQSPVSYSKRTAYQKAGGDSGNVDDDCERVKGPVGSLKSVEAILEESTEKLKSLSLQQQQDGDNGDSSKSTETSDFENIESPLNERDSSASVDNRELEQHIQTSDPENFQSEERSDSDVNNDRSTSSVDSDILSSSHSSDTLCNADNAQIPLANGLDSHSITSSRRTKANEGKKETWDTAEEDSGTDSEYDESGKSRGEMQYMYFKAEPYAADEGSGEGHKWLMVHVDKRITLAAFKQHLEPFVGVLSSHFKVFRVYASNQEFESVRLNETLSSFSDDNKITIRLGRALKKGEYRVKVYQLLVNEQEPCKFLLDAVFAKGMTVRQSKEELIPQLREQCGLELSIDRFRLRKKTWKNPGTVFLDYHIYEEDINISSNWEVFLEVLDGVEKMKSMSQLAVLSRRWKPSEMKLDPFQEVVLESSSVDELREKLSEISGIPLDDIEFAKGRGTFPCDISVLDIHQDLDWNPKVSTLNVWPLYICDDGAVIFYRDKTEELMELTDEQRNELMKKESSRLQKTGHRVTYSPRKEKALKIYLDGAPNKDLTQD
How it was run: as §1

[4] = molecular target: T3, USP48 (UniProt Q86UV5)
T3 sequence (whole entry): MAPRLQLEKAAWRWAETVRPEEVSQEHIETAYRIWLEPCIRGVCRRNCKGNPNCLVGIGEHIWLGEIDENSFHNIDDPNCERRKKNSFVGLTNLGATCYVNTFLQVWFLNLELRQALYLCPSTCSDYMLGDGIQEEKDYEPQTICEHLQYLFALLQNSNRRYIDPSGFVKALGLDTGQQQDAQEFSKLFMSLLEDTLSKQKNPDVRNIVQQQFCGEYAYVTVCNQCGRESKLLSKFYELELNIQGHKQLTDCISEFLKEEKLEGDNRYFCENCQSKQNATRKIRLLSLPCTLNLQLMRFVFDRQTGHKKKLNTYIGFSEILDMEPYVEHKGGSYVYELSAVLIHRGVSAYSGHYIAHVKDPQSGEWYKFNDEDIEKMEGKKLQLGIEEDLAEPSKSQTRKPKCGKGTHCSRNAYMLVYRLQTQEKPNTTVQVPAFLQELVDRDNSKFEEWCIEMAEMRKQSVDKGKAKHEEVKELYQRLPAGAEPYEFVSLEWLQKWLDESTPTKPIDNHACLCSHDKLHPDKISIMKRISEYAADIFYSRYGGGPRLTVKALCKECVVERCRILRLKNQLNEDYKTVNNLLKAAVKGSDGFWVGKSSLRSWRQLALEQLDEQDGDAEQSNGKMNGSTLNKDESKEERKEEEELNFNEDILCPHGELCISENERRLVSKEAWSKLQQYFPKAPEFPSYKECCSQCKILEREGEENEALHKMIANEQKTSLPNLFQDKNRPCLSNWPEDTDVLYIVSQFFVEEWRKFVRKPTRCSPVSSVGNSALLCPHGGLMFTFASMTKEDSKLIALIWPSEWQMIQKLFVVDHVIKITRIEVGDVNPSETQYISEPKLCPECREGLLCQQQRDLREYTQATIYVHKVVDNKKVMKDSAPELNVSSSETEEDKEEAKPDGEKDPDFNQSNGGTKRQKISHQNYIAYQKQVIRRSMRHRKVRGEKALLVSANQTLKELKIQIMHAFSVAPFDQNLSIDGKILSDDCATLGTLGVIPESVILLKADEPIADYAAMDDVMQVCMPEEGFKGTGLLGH
How it was run: as §1

[5] = molecular target: T4, USP5 (UniProt P45974)
T4 sequence (whole entry): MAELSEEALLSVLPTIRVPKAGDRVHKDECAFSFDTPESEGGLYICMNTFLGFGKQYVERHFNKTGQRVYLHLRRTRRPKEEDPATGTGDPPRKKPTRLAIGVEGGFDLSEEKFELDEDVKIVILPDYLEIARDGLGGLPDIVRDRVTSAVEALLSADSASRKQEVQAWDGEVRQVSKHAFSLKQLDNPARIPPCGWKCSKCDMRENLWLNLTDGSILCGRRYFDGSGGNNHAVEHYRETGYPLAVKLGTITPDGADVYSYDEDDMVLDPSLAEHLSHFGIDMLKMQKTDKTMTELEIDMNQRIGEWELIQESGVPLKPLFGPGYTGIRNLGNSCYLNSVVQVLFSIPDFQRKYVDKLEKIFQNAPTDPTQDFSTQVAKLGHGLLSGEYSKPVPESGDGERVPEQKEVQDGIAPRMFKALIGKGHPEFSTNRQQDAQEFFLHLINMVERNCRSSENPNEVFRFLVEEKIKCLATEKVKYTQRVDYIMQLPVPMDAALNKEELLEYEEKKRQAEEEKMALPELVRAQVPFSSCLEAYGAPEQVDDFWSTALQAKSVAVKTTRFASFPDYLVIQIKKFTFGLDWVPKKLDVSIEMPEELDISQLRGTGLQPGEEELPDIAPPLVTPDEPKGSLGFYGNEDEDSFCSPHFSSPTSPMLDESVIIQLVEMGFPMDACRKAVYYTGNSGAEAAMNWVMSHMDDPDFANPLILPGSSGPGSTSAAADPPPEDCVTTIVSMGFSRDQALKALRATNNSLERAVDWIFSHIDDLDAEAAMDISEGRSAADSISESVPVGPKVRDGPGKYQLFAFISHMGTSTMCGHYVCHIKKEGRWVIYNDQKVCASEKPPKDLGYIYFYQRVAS
How it was run: as §1

[6] = molecular target: USP54 (UniProt Q70EL1)
How it was run: as §1

[7] = molecular target: USP7 (UniProt Q93009)
How it was run: as §1

[8] = molecular target: T5, USP8 (UniProt P40818)
T5 sequence (whole entry): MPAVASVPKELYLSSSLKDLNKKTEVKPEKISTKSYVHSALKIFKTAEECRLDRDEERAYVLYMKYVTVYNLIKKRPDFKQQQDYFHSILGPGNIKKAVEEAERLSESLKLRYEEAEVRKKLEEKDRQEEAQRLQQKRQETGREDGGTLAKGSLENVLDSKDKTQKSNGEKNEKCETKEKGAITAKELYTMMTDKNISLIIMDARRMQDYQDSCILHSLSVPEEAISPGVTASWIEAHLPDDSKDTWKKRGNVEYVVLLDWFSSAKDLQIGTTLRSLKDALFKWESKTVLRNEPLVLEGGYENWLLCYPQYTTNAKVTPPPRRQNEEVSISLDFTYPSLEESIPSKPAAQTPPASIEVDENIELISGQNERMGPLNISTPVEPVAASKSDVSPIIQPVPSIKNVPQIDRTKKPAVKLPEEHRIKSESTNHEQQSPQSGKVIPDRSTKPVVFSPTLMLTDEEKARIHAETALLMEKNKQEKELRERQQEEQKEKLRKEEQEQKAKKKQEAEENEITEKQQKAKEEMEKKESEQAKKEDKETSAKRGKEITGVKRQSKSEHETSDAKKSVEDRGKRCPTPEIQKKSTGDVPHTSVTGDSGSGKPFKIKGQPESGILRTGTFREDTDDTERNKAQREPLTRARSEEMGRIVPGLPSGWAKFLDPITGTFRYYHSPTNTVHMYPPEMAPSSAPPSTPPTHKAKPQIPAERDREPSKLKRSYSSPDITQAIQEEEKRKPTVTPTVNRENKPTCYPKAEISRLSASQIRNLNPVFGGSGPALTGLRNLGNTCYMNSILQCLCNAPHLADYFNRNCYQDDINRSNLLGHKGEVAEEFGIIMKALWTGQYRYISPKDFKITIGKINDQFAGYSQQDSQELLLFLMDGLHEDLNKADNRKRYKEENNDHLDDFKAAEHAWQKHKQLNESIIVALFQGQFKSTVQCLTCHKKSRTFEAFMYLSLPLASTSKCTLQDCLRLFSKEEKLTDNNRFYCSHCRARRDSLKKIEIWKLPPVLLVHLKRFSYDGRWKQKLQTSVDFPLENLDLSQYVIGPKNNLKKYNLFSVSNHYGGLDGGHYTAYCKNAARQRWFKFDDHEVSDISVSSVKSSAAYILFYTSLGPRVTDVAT
How it was run: as §1

[9] = molecular target: USP9X (UniProt Q93008)
How it was run: as §1

[10] = molecular target: UniProt O00487
How it was run: as §1

Measured: log2 ratio of Biotin-Ahx-Ub-VS probe labelling

Sequence of USP46 (P62068 whole entry): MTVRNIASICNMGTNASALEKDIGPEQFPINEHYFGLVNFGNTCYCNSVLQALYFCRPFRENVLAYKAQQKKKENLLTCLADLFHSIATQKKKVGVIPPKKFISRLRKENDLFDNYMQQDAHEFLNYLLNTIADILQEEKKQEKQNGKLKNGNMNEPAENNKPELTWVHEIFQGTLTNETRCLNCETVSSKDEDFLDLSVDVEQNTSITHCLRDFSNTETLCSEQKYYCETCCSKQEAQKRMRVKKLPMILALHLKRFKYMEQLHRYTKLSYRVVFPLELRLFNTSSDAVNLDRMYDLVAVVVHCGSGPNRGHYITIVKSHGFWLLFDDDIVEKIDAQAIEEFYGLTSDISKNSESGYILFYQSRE
Sequence of UniProt O00487 (O00487 whole entry): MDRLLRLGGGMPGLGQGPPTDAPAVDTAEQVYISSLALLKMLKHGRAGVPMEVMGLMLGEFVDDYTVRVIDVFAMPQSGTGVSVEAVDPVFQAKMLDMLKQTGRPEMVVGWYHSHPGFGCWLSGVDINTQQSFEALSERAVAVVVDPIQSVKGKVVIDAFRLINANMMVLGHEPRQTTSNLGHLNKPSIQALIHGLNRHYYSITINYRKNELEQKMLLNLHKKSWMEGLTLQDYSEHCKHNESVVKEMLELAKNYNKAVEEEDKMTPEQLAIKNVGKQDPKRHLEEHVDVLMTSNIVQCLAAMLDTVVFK
Sequence of USP9X (Q93008 whole entry): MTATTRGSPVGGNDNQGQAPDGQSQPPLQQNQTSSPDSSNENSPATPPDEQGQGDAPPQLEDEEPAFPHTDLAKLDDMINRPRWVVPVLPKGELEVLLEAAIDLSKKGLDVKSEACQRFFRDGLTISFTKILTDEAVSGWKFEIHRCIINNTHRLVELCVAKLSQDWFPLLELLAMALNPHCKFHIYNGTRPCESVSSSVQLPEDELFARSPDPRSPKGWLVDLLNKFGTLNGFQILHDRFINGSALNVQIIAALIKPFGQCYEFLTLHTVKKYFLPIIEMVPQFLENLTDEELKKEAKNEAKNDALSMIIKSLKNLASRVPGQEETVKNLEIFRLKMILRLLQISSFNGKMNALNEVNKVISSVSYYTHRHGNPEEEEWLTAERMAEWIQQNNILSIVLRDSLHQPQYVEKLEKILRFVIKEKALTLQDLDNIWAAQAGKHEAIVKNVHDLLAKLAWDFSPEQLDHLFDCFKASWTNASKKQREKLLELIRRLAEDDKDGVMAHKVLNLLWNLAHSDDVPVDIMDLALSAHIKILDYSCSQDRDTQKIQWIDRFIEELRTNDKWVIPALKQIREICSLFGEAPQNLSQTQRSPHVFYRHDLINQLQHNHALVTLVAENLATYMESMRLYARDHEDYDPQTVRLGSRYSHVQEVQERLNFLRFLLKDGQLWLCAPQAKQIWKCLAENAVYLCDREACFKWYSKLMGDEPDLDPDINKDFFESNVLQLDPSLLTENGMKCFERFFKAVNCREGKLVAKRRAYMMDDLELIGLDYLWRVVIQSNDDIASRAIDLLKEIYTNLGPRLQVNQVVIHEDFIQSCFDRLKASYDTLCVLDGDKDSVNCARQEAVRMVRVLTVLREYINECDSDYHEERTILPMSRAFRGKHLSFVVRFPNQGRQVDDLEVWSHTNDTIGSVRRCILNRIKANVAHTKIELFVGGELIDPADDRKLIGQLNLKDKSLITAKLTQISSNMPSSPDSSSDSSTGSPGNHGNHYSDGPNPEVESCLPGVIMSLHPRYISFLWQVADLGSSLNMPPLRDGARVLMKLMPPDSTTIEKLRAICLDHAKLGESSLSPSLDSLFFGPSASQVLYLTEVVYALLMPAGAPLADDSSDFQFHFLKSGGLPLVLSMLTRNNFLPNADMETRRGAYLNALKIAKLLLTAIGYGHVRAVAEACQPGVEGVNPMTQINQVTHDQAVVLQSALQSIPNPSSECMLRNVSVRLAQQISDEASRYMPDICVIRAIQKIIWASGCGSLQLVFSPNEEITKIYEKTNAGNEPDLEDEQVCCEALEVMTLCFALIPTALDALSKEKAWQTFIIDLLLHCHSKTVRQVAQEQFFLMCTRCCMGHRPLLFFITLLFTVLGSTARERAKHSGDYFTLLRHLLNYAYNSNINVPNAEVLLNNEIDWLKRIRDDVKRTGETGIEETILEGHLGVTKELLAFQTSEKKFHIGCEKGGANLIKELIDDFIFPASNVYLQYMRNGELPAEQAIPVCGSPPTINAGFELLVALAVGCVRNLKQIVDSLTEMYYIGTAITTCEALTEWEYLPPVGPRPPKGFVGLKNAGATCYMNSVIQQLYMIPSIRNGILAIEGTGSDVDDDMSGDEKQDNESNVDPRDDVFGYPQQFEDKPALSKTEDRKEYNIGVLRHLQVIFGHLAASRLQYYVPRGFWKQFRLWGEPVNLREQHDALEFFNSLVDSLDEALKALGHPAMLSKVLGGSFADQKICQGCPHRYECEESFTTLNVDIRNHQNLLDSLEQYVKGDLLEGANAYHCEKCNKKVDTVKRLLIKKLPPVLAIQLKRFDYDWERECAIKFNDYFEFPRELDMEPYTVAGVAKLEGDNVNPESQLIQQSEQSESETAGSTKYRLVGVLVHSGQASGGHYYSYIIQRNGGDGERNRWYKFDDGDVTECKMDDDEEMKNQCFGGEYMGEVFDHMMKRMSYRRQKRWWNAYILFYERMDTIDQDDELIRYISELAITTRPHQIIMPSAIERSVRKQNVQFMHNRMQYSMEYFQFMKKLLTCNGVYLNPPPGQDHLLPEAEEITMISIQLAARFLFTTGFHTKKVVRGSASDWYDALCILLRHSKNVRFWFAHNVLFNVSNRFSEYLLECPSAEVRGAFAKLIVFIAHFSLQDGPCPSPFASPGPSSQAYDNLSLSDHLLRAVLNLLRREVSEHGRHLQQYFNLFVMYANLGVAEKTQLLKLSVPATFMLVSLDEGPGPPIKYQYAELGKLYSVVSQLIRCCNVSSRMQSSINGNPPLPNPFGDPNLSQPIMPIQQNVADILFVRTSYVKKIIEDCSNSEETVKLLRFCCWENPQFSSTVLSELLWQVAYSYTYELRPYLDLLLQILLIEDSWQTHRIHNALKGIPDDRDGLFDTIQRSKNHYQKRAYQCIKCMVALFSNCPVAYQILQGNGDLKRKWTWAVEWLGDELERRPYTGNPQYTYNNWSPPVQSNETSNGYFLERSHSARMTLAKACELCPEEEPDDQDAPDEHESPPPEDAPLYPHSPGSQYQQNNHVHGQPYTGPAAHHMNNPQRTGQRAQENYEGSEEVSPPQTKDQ
Sequence of USP7 (Q93009 whole entry, looked up): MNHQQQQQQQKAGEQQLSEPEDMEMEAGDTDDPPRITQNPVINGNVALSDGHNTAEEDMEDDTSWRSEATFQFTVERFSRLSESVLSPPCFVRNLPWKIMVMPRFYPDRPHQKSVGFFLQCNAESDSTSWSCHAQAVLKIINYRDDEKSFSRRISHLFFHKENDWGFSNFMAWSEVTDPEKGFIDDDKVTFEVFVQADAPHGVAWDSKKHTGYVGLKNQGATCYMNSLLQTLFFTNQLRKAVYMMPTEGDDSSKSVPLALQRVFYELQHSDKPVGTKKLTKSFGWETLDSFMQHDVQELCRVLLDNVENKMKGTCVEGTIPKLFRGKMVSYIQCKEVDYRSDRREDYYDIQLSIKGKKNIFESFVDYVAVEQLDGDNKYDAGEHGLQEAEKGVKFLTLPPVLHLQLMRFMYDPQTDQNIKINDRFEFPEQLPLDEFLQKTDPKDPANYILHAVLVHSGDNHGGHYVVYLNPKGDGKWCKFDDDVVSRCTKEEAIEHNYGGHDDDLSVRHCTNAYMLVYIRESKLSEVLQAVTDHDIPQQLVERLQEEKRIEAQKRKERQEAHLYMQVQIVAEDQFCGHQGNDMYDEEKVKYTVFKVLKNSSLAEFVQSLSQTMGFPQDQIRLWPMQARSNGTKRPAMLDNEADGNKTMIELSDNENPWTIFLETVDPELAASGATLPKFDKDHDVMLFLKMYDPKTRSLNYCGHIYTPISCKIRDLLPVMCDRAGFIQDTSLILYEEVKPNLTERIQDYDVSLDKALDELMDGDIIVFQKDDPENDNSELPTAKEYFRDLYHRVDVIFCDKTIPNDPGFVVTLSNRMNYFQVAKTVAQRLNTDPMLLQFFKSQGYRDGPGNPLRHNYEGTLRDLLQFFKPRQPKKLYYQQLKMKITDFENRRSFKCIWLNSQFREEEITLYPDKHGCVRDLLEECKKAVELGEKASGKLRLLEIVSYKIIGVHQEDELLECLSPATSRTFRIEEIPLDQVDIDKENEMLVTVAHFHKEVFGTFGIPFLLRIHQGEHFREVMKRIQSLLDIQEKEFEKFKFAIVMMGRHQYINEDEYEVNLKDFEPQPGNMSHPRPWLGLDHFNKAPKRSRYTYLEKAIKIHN

O=C(CCl)NC1CCC2(CC1)OCCO2
inactive: [1] -0.0532 | [2] -0.121 | [3] 0.154 | [4] -0.263 | [5] -0.0178 | [6] 0.457 | [7] -0.157 | [8] -0.255 | [9] -0.361 | [10] -0.145
